# Assay outcomes (PubChem BioAssay)
# Luc counter: Kinase-Glo luciferase inhibition (counter-screen); Kinase-Glo luciferase, ATP luminescence, 8 min; Potency, µM (doses to about 38.3 µM), without a hit: at the highest dose activity change, negative = inhibition, actives largely listed as inhibitors; 200,000 tested, 0.28% active; further: on the % scale 0 is the no-effect control and ±100 the full control effect; nearly all actives have a fitted effect of over 60% in size
#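 Compounds were added to a substrate mix at pH 7.2 (50 mM imidazole, 10 uM ATP, within the enzyme's linear range), followed by Kinase-Glo detection reagent; luminescence was measured after 8 minutes at ambient temperature.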
# Rab9 prom act: activates the Rab9 promoter; Huh7 Rab9 promoter-luciferase reporter, luminescence, 24 h; Potency, µM (series often up to 9.22 µM), for inactives: at the top dose activation, negative = inhibition, hits mostly activators; 320,000 tested, 2.8% active; AID 485297; further: % of control where 0% means no effect; nearly all actives have a fitted effect of over 60% in size
#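 Steps: seed 1500 Huh7 Rab9-luc cells per well, rest 2 h at 37 °C; add compound in DMSO; incubate 24 h; add luciferase reagent, 10 min ambient; read luminescence.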
# NPC1 prom act: activators of NPC1 promoter; Huh7 NPC1 promoter luciferase reporter, 24 h; 320,000 tested, 2.4% active; Potency, µM (titrated, usually from 9.22 µM), for the others: at the highest dose activation, usual class: activators; further: % of control where 0% means no effect; nearly all actives have a fitted effect of over 60% in size
#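 Luminescence from an NPC1 promoter-driven luciferase reporter in stably transfected Huh7 cells was measured after 24 h compound treatment at 37 °C, followed by 10 min ambient incubation with luciferase detection reagent.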
# FLuc modulator: counter-screen for miR-21 project: firefly luciferase inhibitors or activators. P08659. purified FLuc, Km substrates, luminescence inhibition. Potency, µM (highest dose often 57.5 µM), for inactives: at the top dose activity change, negative = inhibition, actives largely listed as inhibitors. 360,000 tested, 6.9% active. AID 588342;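 further: plate controls were vehicle for no effect and reference inhibitor for full effect; nearly all actives have a fitted effect of over 55% in size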
# Target sequence (P08659 whole entry, looked up): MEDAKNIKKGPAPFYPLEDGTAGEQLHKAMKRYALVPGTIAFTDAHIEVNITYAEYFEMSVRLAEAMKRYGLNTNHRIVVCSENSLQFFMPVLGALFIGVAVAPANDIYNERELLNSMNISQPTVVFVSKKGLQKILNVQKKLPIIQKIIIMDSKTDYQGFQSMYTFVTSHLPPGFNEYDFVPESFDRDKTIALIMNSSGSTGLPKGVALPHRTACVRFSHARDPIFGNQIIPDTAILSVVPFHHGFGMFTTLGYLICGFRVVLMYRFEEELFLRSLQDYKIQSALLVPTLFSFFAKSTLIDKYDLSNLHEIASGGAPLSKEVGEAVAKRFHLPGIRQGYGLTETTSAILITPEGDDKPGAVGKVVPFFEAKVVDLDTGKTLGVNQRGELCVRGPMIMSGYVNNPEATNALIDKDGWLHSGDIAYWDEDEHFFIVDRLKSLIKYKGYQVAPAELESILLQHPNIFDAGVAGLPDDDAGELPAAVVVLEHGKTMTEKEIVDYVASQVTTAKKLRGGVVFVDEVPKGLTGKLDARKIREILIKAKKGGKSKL
#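 Purified P. pyralis luciferase (10nM final) with 10uM D-luciferin and 10uM ATP (Km levels) in 50mM Tris acetate pH 7.5, 10mM Mg acetate, 0.01% Tween-20, 0.05% BSA; qHTS 6-point titration, ~60 µM downward; luminescence read.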
# ELG1 genotox: induces genotoxicity in HEK293T cells with luciferase-tagged ELG1; HEK293T ELG1-luciferase reporter, luminescence, 16 h; Potency, µM (doses to about 46 µM), for the others: top-dose activity change, positive = activation, most hits filed as activators; 330,000 tested, 1.3% active; further: % of control where 0% means no effect; nearly all actives have a fitted effect of over 60% in size
#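 ELG1-luciferase HEK293T cells, 2,000/well; compound pinned in; 16 hr, 37 °C, 5% CO2; ONE-Glo, 30 min RT; luminescence on CCD imager.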
# SMN2 splice enh: increases expression of the SMN2 splice variant; 210,000 tested, 2.8% active; HEK293 SMN2-luciferase splicing reporter, luminescence, 30-36 h; Potency, µM (series often up to 46.1 µM), for inactives: at the highest dose activity change, positive = activation, hits mostly activators; further: % of control where 0% means no effect; nearly all actives have a fitted effect of over 55% in size
#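 qHTS luciferase splicing reporter: luminescence rises when SMN2 exon 7 is included in transfected HEK293 cells. Compound exposure lasted 30-36 h at 37C, with 4.5 mM final sodium butyrate as control, followed by a ONE-Glo read.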
# Active calls of the source: *; ? = inconclusive; / = no result given; [ ] = dose if it differs, or a comment. Most compounds without a hit are left out; they make up all but 7.5% or so of the library. The call rests on the fitted dose curve; in most records, active means well fitted curve in the direction sought with a large enough effect; inconclusive means small, poorly fitted or top-dose-only effect, or another doubt; inactive means no such curve, though single readings can be large; an effect the other way counts as inactive or inconclusive. Potency means the concentration at half of the fitted maximal effect.
SMILES,Luc counter,Rab9 prom act,NPC1 prom act,FLuc modulator,ELG1 genotox,SMN2 splice enh
Cc1cccc(NC(=O)/C(C#N)=C/c2ccccc2Cl)n1,/,-3%,0%,6µM*,1%,/
COc1cccc(C(=O)O/N=C(\C)c2cnccn2)c1,-5%,-3%,-6%,5.4µM*,-4%,/
CCOC(=O)c1ccc(N/C=C/C(=O)c2ccc(OC)cc2)cc1,-6%,1%,-1%,0%,7%,-9%
CCN(CC)CCOC(=O)c1ccc(NC(=O)CCn2c(=O)oc3ccccc32)cc1,/,/,/,-9%,/,-1%
COc1ccc(NS(=O)(=O)c2cc3c(cc2C)N(C(C)=O)CCO3)cc1OC,/,4%,1%,-1%,9%,/
CC(C)Oc1ccc(CNC(=O)c2ccc(NC(=O)N3CCSc4ncccc43)cc2)cc1,/,/,/,-5%,/,/
Cc1ccc(/C=C2/CCc3c([nH]c4ccccc34)C2=O)cc1,-6%,0.45µM*,0.5µM*,0.76µM*,?,6.3µM*
Cc1cccn2c(=O)c3cc(C(=O)N4CCCC(C)C4)sc3nc12 (centres undefined),/,11%,1%,?,17%,/
CCc1cc(C(=O)Nc2ccc(C)cc2Br)cs1,-1%,?,21%,5.4µM*,?,16µM*
CN(CCCNC(=O)c1cccc(N2CCCC2=O)c1)c1ccccc1,9%,0%,1%,-6%,-1%,3.2µM*
O=C(NCCC(=O)N1CCN(C(=O)c2ccco2)CC1)c1ccc(Br)cc1,/,1%,-7%,7%,3%,/
Cc1ccccc1C(=O)NNC(=S)NC(=O)c1ccc(Cl)cc1Cl,1%,1%,0%,2%,-3%,10%
Cc1cc(C)c2nc(N3CCCC(C(=O)NCCN4CCOCC4)C3)sc2c1 (centres undefined),-7%,9%,?,13µM*,?,16µM*
COc1ccc(CN2C(=O)/C(=C/c3ccc(-c4ccc(Cl)c(C(=O)O)c4)o3)SC2=S)cc1,0%,4%,4%,?,3%,22%
Cc1cccc(NC(=O)c2cnc3scc(C)n3c2=O)c1,-2%,3.2µM*,3.2µM*,8.5µM*,16%,13µM*
Cc1ccc(NC(=O)c2ccc3c(=O)n4c(nc3c2)CCCCC4)cc1F,/,0%,-1%,?,-4%,/
Cc1ccccc1NC(=O)c1cccc(C(=O)Nc2ccccc2C)n1,/,0%,-2%,4%,-7%,/
O=C(Nc1ccc(F)cc1F)c1cc(-c2ccco2)on1,4%,7%,-8%,4.3µM*,?,-17%
COCCn1c(SCC(=O)c2ccc(C)cc2C)nc2cc(C(=O)NC3CCCC3)ccc2c1=O,/,/,/,-1%,/,/
N/C(=N\OC(=O)/C=C/c1ccccc1)c1cccnc1,-7%,11%,0%,12µM*,?,2%
COc1cccc2c(N/N=C/c3ccccc3)cc(C)nc12,/,-5%,0%,2%,-1%,/
Cc1ccc(C(=O)N/N=C\C=C\c2ccc(Br)cc2)cn1,-1%,0%,-3%,-13%,1%,-27%
CCCOC(=O)c1ccc(NC(=O)Cc2cccs2)cc1,/,?,?,19µM*,?,/
O=C(O)c1ccccc1C(=O)Nc1cc2c(cc1Br)-c1ccccc1C2=O,-1%[7.66 µM],/,/,/,/,0%[9.22 µM]
CCOC(=O)c1cc(-c2ccc(C)cc2)nc2nc(SC)[nH]c(=O)c12,-1%,-1%,-2%,4.8µM*,-1%,6%
COc1ccc(C(=O)/C=C/Nc2ccc(S(=O)(=O)Nc3onc(C)c3C)cc2)cc1,2%,-1%,8%,7.6µM*,15%,19%
Cc1cc2nc(-c3cccc(NC(=O)C(C)C)c3C)oc2cc1C,/,/,/,0.48µM*,/,/
COc1ccc2c(c1OC)C(=O)N1c3ccccc3C(=O)OC21 (centres undefined),-1%,/,/,/,/,-6%
CC1CCN(C(=O)CSc2nc(C(C)C)nc3c2c(=O)n(C)c(=O)n3C)CC1,/,-4%,0%,-1%,-17%,/
O=C(Nc1nc2ccccc2s1)Nc1ccc(F)cc1F,/,1.3µM*,1µM*,0.85µM*,4.1µM*,/
